Experimental data published in the supplement of paper PMC10127200.
Structures can show the parent of a compound that is named as a salt.

What follows are compounds tested on A549 (assay: Euclidean distance of Cell Painting phenotypic profile (signed KS, 77 features) to DMSO centroid (dimensionless distance); 5 or 10 uM (library dependent); higher = stronger phenotypic change vs DMSO (phenoactivity)). Conditions: 48 h.
Procedure, shortened: (§1)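 Five cancer lines, together with a healthy fibroblast line, received library compounds for 48 h at a library-dependent 10 or 5 uM and 0.1% DMSO final. Harmony then derived 77 features from confocal 20X images (9 fields/well) of the stained cells, scoring each as a signed Kolmogorov-Smirnov statistic against same-plate vehicle wells. After plate-position correction, correlation weighting and replicate averaging at the top dose, phenoactivity was taken as each profile's Euclidean distance to the median vehicle profile.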
For `CC(C)CC(N)=O` [Isovaleramide], the Euclidean distance was 1.09. For `CC(C(=O)O)c1ccc2c(c1)CC(=O)c1ccccc1S2` (stereo unspecified) [Zaltoprofen], the Euclidean distance was 1.02. `O=C1CN(/N=C/c2ccc(-c3ccc([N+](=O)[O-])cc3)o2)C(=O)N1` [Dantrolene sodium hemiheptahydrate] gave an Euclidean distance of 0.894. Work on `Cc1cnc(Nc2ccc(N3CCN(C)CC3)cc2)nc1Nc1cccc(S(=O)(=O)NC(C)(C)C)c1` yielded an Euclidean distance of 4.93. For `Clc1ccc(COC(Cn2ccnc2)c2ccc(Cl)cc2Cl)cc1` (stereo unspecified) [Econazole], the Euclidean distance was 1.25. `CC(C)NC(=N)NC(=N)Nc1ccc(Cl)cc1` [Proguanil] showed an Euclidean distance of 1.28. `NC(=O)N[C@@H](CCC(=O)O)C(=O)O` [Carglumic Acid] gave an Euclidean distance of 0.653.

The compounds below were run on DU145 in the same assay as above. Conditions: 48 h.
Procedure, shortened: as §1
`COc1nc(C)nc(Cl)c1NC1=NCCN1` [Moxonidine] was tested, and the Euclidean distance was 1.39. Work on `CO[C@H]1C[C@@H]2CC[C@@H](C)[C@@](O)(O2)C(=O)C(=O)N2CCCC[C@H]2C(=O)O[C@H]([C@H](C)C[C@@H]2CC[C@H](n3cnnn3)[C@H](OC)C2)CC(=O)[C@H](C)/C=C(\C)[C@@H](O)[C@@H](OC)C(=O)[C@H](C)C[C@H](C)/C=C/C=C/C=C/1C` [Zotarolimus(ABT-578)] yielded an Euclidean distance of 1.38. For `N#CC(c1ccnc(OCc2ccc(CN3CCOCC3)cc2)n1)c1nc2ccccc2s1` (stereo unspecified) [Bentamapimod], the Euclidean distance was 1.31. `CC(N/C(=N\C#N)Nc1ccncc1)C(C)(C)C` (stereo unspecified) [Pinacidil] was tested, and the Euclidean distance was 2.42. `CN1CCN2c3ncccc3Cc3ccccc3C2C1` (stereo unspecified) [Mirtazapine] showed an Euclidean distance of 0.897. `Cc1cn([C@H]2C=C[C@@H](CO)O2)c(=O)[nH]c1=O` [Stavudine (d4T)] was tested, and the Euclidean distance was 0.564. Compound `CN1CCC(NC(=O)c2cc(-c3c(O)cc(O)cc3Oc3ccc([N+](=O)[O-])cc3)on2)CC1` has an Euclidean distance of 3.66. `CN1[C@@H]2CC[C@H]1C[C@@H](OC(=O)c1c[nH]c3ccccc13)C2` [Tropisetron] showed an Euclidean distance of 1.05. `Cc1cc(C)cc(OCC2CNC(=O)O2)c1` (stereo unspecified) [Metaxalone] gave an Euclidean distance of 0.745. `O=C(Nc1ccc(Cl)cc1)Nc1ccc(Cl)c(Cl)c1` [Triclocarban] gave an Euclidean distance of 1.62. `CC1(C)O[C@H]2CC(=O)OC[C@]23[C@H]2CC[C@@]4(C)[C@H](c5ccoc5)OC(=O)[C@H]5O[C@]54[C@]2(C)C(=O)C[C@@H]13` [Limonin] was tested, and the Euclidean distance was 0.885. For `CN1CCC(=C2c3ccccc3C=Cc3ccccc32)CC1` [Cyproheptadine hydrochloride], the Euclidean distance was 1.24. `CC1(C)S[C@@H]2[C@H](NC(=O)[C@H](N)c3ccc(O)cc3)C(=O)N2[C@H]1C(=O)O` [Amoxicillin trihydrate] gave an Euclidean distance of 0.666. `Oc1ccc(C2CNCCc3c2cc(O)c(O)c3Cl)cc1` (stereo unspecified) [Fenoldopam mesylate] showed an Euclidean distance of 0.768. In the case of `O=C1NC(=O)/C(=C/c2cccc(C(F)(F)F)c2)S1`, the Euclidean distance was 0.82. Compound `O=C(O)CNC(=O)c1ncc(-c2cccc(Cl)c2)cc1O` [Vadadustat] has an Euclidean distance of 2.71. Work on `CCOC(=O)[C@H](CCc1ccccc1)N[C@@H](C)C(=O)N1Cc2cc(OC)c(OC)cc2C[C@H]1C(=O)O` [Moexipril HCl] yielded an Euclidean distance of 1.02. With `CCCC(=O)O[C@]1(C(=O)CCl)[C@H](C)C[C@@H]2[C@@H]3CCC4=CC(=O)C=C[C@]4(C)[C@]3(F)C(=O)C[C@@]21C` [clobetasone butyrate] the Euclidean distance was 3.28. For `Oc1ccc(OCc2ccccc2)cc1` [Monobenzone], the Euclidean distance was 2.56. `O=C(Nc1ccncc1)c1cc([N+](=O)[O-])ccc1Cl` gave an Euclidean distance of 2.19. `CN(C)C[C@@H]1CCn2cc(c3ccccc32)C2=C(C(=O)NC2=O)c2cn(c3ccccc23)CCO1` gave an Euclidean distance of 4.1. Work on `Cc1cc(Nc2ncnc3ccc(-c4ccc(CNCCS(C)(=O)=O)o4)cc23)ccc1Oc1ccn2ncnc2c1` [HER2-Inhibitor-1] yielded an Euclidean distance of 1.08. In the case of `CC(C)(C)C(=O)Oc1ccc(S(=O)(=O)Nc2ccccc2C(=O)NCC(=O)O)cc1` [Sivelestat (ONO-5046)], the Euclidean distance was 0.861. For `Cc1cc(OCCCS(C)(=O)=O)cc(C)c1-c1cccc(COc2ccc3c(c2)OC[C@H]3CC(=O)O)c1`, the Euclidean distance was 1.26. `COc1cc2c(cc1OC)CN(CCc1ccc(NC(=O)c3cc(OC)c(OC)cc3NC(=O)c3cnc4ccccc4c3)cc1)CC2` [Tariquidar] was tested, and the Euclidean distance was 1. In the case of `COc1nccnc1NS(=O)(=O)c1ccc(N)cc1` [Sulfalene(SMPZ)], the Euclidean distance was 1.18. Work on `CC(=O)O[C@@]12CO[C@@H]1C[C@H](O)[C@@]1(C)C(=O)[C@H](O)C3=C(C)[C@@H](OC(=O)[C@H](O)[C@@H](NC(=O)OC(C)(C)C)c4ccccc4)C[C@@](O)([C@@H](OC(=O)c4ccccc4)[C@H]21)C3(C)C` [Docetaxel] yielded an Euclidean distance of 3.65. `CC(C)Cn1cnc2c(N)nc3ccccc3c21` [Imiquimod] was tested, and the Euclidean distance was 0.652. With `CC(=O)N1CCN(CCOc2ccc(C3CCN(C4=Nn5c(nnc5C(F)(F)F)CC4)CC3)cc2)CC1` the Euclidean distance was 1.22. For `CC1(C)CC(=O)c2c(C(F)(F)F)nn(-c3ccc(C(N)=O)c(N[C@H]4CC[C@H](OC(=O)CN)CC4)c3)c2C1`, the Euclidean distance was 3.89. `Cc1cc(CN2CCN(c3c(Br)cnc4nc(-c5ccc(N6CCN(C)CC6)cc5)[nH]c34)CC2)no1` was tested, and the Euclidean distance was 1.12. `O=C(NC(NC(=S)Nc1ccc(F)c([N+](=O)[O-])c1)C(Cl)(Cl)Cl)C(c1ccccc1)c1ccccc1` (stereo unspecified) was tested, and the Euclidean distance was 1.38. In the case of `CC(C)CC(N)=O` [Isovaleramide], the Euclidean distance was 0.731. Compound `CC(C(=O)O)c1ccc2c(c1)CC(=O)c1ccccc1S2` (stereo unspecified) [Zaltoprofen] has an Euclidean distance of 1.23. In the case of `O=C1CN(/N=C/c2ccc(-c3ccc([N+](=O)[O-])cc3)o2)C(=O)N1` [Dantrolene sodium hemiheptahydrate], the Euclidean distance was 1.67. Compound `Cc1cnc(Nc2ccc(N3CCN(C)CC3)cc2)nc1Nc1cccc(S(=O)(=O)NC(C)(C)C)c1` has an Euclidean distance of 3.18. With `Clc1ccc(COC(Cn2ccnc2)c2ccc(Cl)cc2Cl)cc1` (stereo unspecified) [Econazole] the Euclidean distance was 0.98. For `CC(C)NC(=N)NC(=N)Nc1ccc(Cl)cc1` [Proguanil], the Euclidean distance was 0.798. `NC(=O)N[C@@H](CCC(=O)O)C(=O)O` [Carglumic Acid] was tested, and the Euclidean distance was 0.949.
